Active and inactive are the calls of the source.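 The calls were made as follows: active = lower max turbidity than the uninhibited signal, meaning microtubule assembly was blocked; inactive = reaching the full max turbidity.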

The test in a line: Assay for Inhibitors of Tau-Mediated Microtubule Assembly. Conditions: purified tubulin + K18 tau, A340 turbidity kinetics, 45 min, at 50 µM; half-max time: measured here: time to half-max turbidity, stronger effect = higher value; max turbidity: stronger effect = lower value. The source says:
NIH Molecular Libraries Probe Production Network [MLPCN] NIH Chemical Genomics Center [NCGC] MLPCN Grant: X01 MH083262-01 Assay Provider: Carlo Ballatore, University of Pennsylvania NCGC Assay Overview: The microtubule-associated protein tau is an abundant protein in the axons of neurons that stabilizes microtubules. With its ability to modulate microtubule dynamics, tau contributes directly or indirectly, to key structural and regulatory cellular functions. Particularly important is the influence tau exerts on axonal transport, which allows signaling molecules, trophic factors and other essential cellular constituents to travel along the axons. Under pathological conditions, tau becomes sequestered into insoluble aggregates called neurofibrillary tangles. This phenomenon is believed to have pathological consequences by promoting axonal transport deficits that ultimately lead to synaptic dysfunction and neuronal loss. Because tau binds and stabilizes microtubules, tau fibrillization inhibitors were tested whether they interfere with tau-mediated tubulin polymerization. An in vitro assay was used where purified brain tubulin monomers were assembled into microtubules after the addition of GTP and tau. Microtubule assembly was monitored by the change in absorbance at 340 nm. Hong, M., Zhukareva, V., Vogelsberg-Ragaglia, V., Wszolek, Z., Reed, L., Miller, B. I., Geschwind, D. H., Bird, T. D., McKeel, D., Goate, A., Morris, J. C., Wilhelmsen, K. C., Schellenberg, G. D., Trojanowski, J. Q., and Lee, V. M. Y. (1998) Science 282, 1914-1917.
NCGC Assay Protocol Summary: Lyophilized bovine brain tubulin was reconstituted in RAB (100 mM MES, pH 6.9; 1 mM EDTA; 0.5 mM MgSO4) at a concentration of 10 mg/ml. Compounds (50 uM) were added to K18 tau (40 uM) in RAB and pre-incubated at room temperature for 60 minutes. To initiate the MT assembly reaction, 8.25 ul per well of 10 mg/ml tubulin was dispensed on a UV-clear 384-well plate, followed by 1.0 ul of 100 mM GTP in RAB and 41.25 ul of the compound:tau mixture. […] The plate was incubated in a Spectramax M5 plate reader at 37 C and the absorbance at 340 nm was read every minute for 45 minutes.
Regarding `COC(=O)c1c(NC(=O)CCCOc2ccc(C(C)(C)C)cc2)sc2c1C(C(=O)OC)CC2` (stereo unspecified), the max turbidity was 1.01 (inactive) and the half-max time was 12.6 min.
The like results for `CCOC(=O)c1nn(-c2ccccc2)c(=O)c2c(N)scc12` were, in that order, 0.65 (inactive) and 12.3 min.
In the same order, the values of `COC(=O)c1nn(-c2ccc(OC)cc2)c(=O)c2c(N)sc(C)c12` are 0.579 (inactive) and 13.3 min.
Take `COC(=O)c1c(NC(=O)CCCOc2ccc(C)cc2)sc2c1C(C(=O)OC)CC2` (stereo unspecified): the half-max time worked out at 11.1 min and the max turbidity is 0.764 (inactive).
The like results for `O=C(Cc1ccccc1)Nc1sc2c(c1C(=O)Nc1ccc(Cl)cc1)CCCC2` were, in that order, 10 min and 0.682 (inactive).
The like results for `COC(=O)c1c(NC(=O)C(C)(C)C)sc2c1C(C(=O)OC)CC2` (stereo unspecified) were, in that order, 12.9 min and 0.839 (inactive).
Regarding `COC(=O)c1c(NC(=O)CCCOc2cccc(C)c2)sc2c1C(C(=O)OC)CC2` (stereo unspecified), the max turbidity is 0.825 (inactive) and the half-max time turned out to be 12 min.
In the same order, the values of `CCOC(=O)c1nn(-c2ccc(OC)cc2)c(=O)c2c(N)scc12` are 0.782 (inactive) and 12.7 min.

The values above are taken from PubChem BioAssay AID1709 (National Center for Advancing Translational Sciences (NCATS), 2009).
